# Measured values taken from PubChem BioAssay (NCATS).
# Records with an inconclusive call do not appear. Values without a mark were called inactive. Active and inactive are the calls of the source. Calls follow the shape of the dose curve; as a rule, active = well fitted curve in either direction with a large enough effect (not every such curve was filed as active); inconclusive = small, poorly fitted or top-dose-only effect, or another doubt; inactive = flat fitted curve, though single readings scatter.
# Assay: AP1 Signaling Pathway (AID 357);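 also: ME-180 reporter cells stimulated with EGF at its EC50 level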
# Settings: ME-180 (cervical carcinoma) AP-1-bla reporter, EGF-induced, beta-lactamase ratio, 5 h; series mostly up to 38 µM; activity change, negative = inhibition: at the top concentration
# Excerpt: NCGC Assay Overview: Activator protein-1 (AP-1), a transcription factor, plays an important role in tumor genesis by regulating genes involved in cell proliferation, differentiation, apoptosis, and angiogenesis. AP-1 activity is induced by a complex network of signaling pathways that involves extracellular signals, such as growth factors. The AP-1 protein complex formed from c-Fos and c-Jun binding to the AP-1 response element results in transcriptional activation of genes containing such elements within their promoter. Low molecular weight molecules have been discovered and developed to modulate various components of these signaling pathways, for example, MAP kinase inhibitors. However, many points of pathway modulation remain untested due to the lack of chemical probes making this signaling locus of general interest. Using a beta-lactamase reporter-gene under control of the AP-1 response element, a cell-based assay [CellSensor(TM) AP-1-bla ME-180 developed by Invitrogen Corp.] was used to measure EGF-induced signaling. Library compounds were measured for their ability to modulate positively or negatively the action of EC50 EGF on reporter gene activity. Compounds were screened in a titration series in 1536-well format. Positive and negative modulators were identified based on the AC50 values derived from the screening data.
# NCGC Assay Protocol Summary: 2500 cells/5uL in Opti-MEM medium containing 0.5% dialyzed FBS, 0.1 mM NEAA, 1 mM sodium pyruvate and 10 mM HEPES was dispensed into 1536-well plates and cells were cultured at 37 degrees Celsius overnight. […] After centrifugation at 1000 rpm for 2 seconds the plates were incubated at 37 degrees Celsius for 5 hours. 1 uL of CCF4-dye mixture was added to each well. After incubated at room temperature for 2.5 hours the plates were measured on an EnVision plate reader at Excitation 405nm, Emission1=460nm and Emission 2=530nm. The %Activity was determined from the ratio of 460nm/530nm.
# % is scaled to controls: 0 for no effect and ±100 for the full control effect.
Compound,"activity change, negative = inhibition",outcome
COc1cc(CCN)ccc1O,-2.45%,
N[C@H](C(=O)O)c1cc(=O)[nH]o1,28.5%,
Oc1ccc2c3c1O[C@H]1c4[nH]c5ccccc5c4C[C@]4(O)[C@H](C2)N(CC2CC2)CC[C@@]314,-5.37%,
COc1ccc(CNC(=O)/C=C\c2ccc3[nH]cc(CCN(C)C)c3c2)cc1,20%,
C[C@]12N[C@@H](Cc3ccccc31)c1ccccc12,,inactive
CN1[C@@H]2CC[C@H]1CC(O[C@@H](c1ccccc1)c1ccc(Cl)cc1)C2 (stereo not given in full),16.1%,
C[C@H](N)Cc1c[nH]c2ccc(OCc3cccs3)cc12,3.52%,
C[C@H](N)Cc1cnc[nH]1,12.6%,
CCCC(=O)OCC[N+](C)(C)C,-1.59% [at 17.2 µM],
C=CCN1CC[C@]23c4c5ccc(O)c4O[C@@H]2C(=O)CC[C@]3(O)[C@H]1C5,5.6% [at 17.2 µM],
COC(=O)c1cc2c(cn1)[nH]c1ccccc12,-3.55%,
Oc1ccc2c3c1O[C@H]1c4oc5ccccc5c4C[C@]4(O)[C@H](C2)N(CC2CC2)CC[C@@]314,0.58%,
S=C=Nc1cccc(C2(N3CCCCC3)CCCCC2)c1,8.41%,
COc1ccc2c3c([nH]c2c1)C(C)=NCC3,-0.939% [at 17.2 µM],
O=C1CC[C@@]2(O)[C@H]3Cc4ccc(O)c5c4[C@@]2(CCN3CC2CC2)[C@@H]1O5,11.6%,
CN1CCN(C(=O)O[C@@H]2c3nccnc3C(=O)N2c2ccc(Cl)cn2)CC1,4.63%,
Cc1o[nH]c(=O)c1C[C@H](N)C(=O)O,7.71%,
CCOC(=O)c1cc2c(cn1)[nH]c1ccccc12,-11.3% [at 17.2 µM],
C[C@@H](Cc1ccc(OCC(=O)O)cc1)NC[C@H](O)c1cccc(Cl)c1,6.75%,
COC(=O)N1CCN(C(=O)Cc2ccc(Cl)c(Cl)c2)[C@H](CN2CCCC2)C1,1.55%,

Compound,"activity change, negative = inhibition",outcome
COc1ccc(-n2nc(C(F)(F)F)cc2-c2ccc(Cl)cc2)cc1,1.51%,
c1ccc2c3c([nH]c2c1)CNCC3,-9.19% [at 17.2 µM],
COc1ccc(CCN)cc1O,-1.51%,
O=C1NCN(c2ccccc2)C12CCN(C[C@H]1COc3ccccc3O1)CC2,-10.3%,
CC(C)(C)c1o[nH]c(=O)c1C[C@H](N)C(=O)O,11.3%,
N[C@H](CP(=O)(O)O)C(=O)O,-5.12%,
O[C@H]1CCCC[C@H]1N1CCC(c2ccccc2)CC1,-1.01% [at 17.2 µM],
CN(C(=O)Cc1ccc(Cl)c(Cl)c1)[C@@H](CN1CCCC1)c1cccc(OCC(=O)O)c1,4.35%,
O=C(O)c1ccccc1-c1c2cc(Br)c(=O)cc-2oc2[c]([Hg])c(O)c(Br)cc12,13.1% [at 17.2 µM],
COc1ccc2[nH]cc(CCN(C)C)c2c1,19% [at 17.2 µM],
NC[C@H](CP(=O)(O)O)c1ccc(Cl)cc1,5.53%,
CN(C)[C@@H]1C(=O)C(C(N)=O)=C(O)[C@@]2(O)C(=O)C3=C(O)c4c(O)ccc(Cl)c4[C@@](C)(O)C3C[C@@H]12 (stereo not given in full),-2.73% [at 17.2 µM],
C=CCN1CCC2(C)c3cc(O)ccc3C[C@H]1[C@H]2C,,inactive
CN1C(=O)CCS(=O)(=O)[C@H]1c1ccc(Cl)cc1,-1.5%,
CN1CCN(C(=O)OC2c3nccnc3C(=O)N2c2ccc(Cl)cn2)CC1 (stereo not given),-6.38% [at 17.2 µM],
CNCCc1c[nH]c2ccccc12,-10.8% [at 17.2 µM],
N[C@@H](CCP(=O)(O)O)C(=O)O,9.69% [at 7.69 µM],
O=C(Cc1ccc(Cl)c(Cl)c1)N1CCCC[C@H]1CN1CCCC1,3.89%,
CN(C)Cc1c[nH]c2ccccc12,6.51% [at 17.2 µM],
CCOC(=O)c1ncn2c1[C@H]1CCCN1C(=O)c1cc(OC)ccc1-2,2.4%,
